A number with no mark means an inactive call. Results filed as inconclusive are left out. Entries that show only a call come without a potency. Activity calls are given as the source filed them. Unless noted, the call rests on the fitted dose curve; in most records, active means well fitted curve in the direction sought with a large enough effect in the repeat runs; inconclusive means weak or mixed curves; inactive means no such curve, though single readings can be large; an effect the other way counts as inactive or inconclusive.
Experiments:
[1] = qHTS assay for small molecules that induce genotoxicity in human embryonic kidney cells expressing luciferase-tagged ATAD5 (AID 651632); further: nearly all actives have a fitted effect of over 15% in size
Procedure, shortened: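 Increased luciferase signal from ATAD5-tagged reporter cells indicates DNA-damage-driven ATAD5 induction. HEK293T cells are treated for 16 hr at 37C before detection with Amplite.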

[2] = qHTS assay for small molecule agonists of the p53 signaling pathway - cell viability (AID 651633; calls by dose curve; further: nearly all actives have a fitted effect of over 30% in size; further: potency means the concentration at half of the fitted maximal effect)
Procedure, shortened: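 p53RE-bla cells were treated with compound for 16 hours at 37 C. Cytotoxicity was then measured as CellTiter-Glo luminescence after 30 min at room temperature.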

[3] = qHTS assay for small molecule disruptors of the mitochondrial membrane potential - cell viability (AID 720634; calls by dose curve;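 further: human HepG2 liver cancer cells; nearly all actives have a fitted effect of over 20% in size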)
Procedure, shortened: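 After overnight attachment at 37 C, HepG2 cells received compound or DMSO vehicle for 1 hr. Viability is then taken from ATP-driven luminescence following a 30 min room-temperature CellTiter-Glo step.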

[4] = qHTS assay for small molecule disruptors of the mitochondrial membrane potential (AID 720635); further: potency means the concentration at half of the fitted maximal effect
Procedure, shortened: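 HepG2 cells exposed to compound 1 hr at 37C, then Mito-MPS dye 30 min. Ratio read of aggregate (540/590 nm) versus monomer (490/535 nm) fluorescence.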

[5] = qHTS assay to test for compound auto fluorescence at 590 nm (red) in HepG2 cells (AID 720674)
Procedure, shortened: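 Fluorescence at 590 nm emission following 540 nm excitation was recorded from HepG2 wells one hour after compound transfer, with DMSO-only wells as vehicle and Rose Bengal sodium equivalency as the scale.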

[6] = qHTS assay to test for compound auto fluorescence at 535 nm (green) in HepG2 cells (AID 720675)
[7] = qHTS assay to test for compound auto fluorescence at 460 nm (blue) in HEK293 cells (AID 720678)
Procedure, shortened: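 Intrinsic compound fluorescence is recorded in live HEK293 cultures after overnight incubation at 37C, 5% CO2, using excitation 405 nm and emission 460 nm. Values are referenced to triamterene.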

[8] = qHTS assay to test for compound auto fluorescence at 590 nm (red) in HEK293 cells (AID 720679)
Procedure, shortened: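 Red autofluorescence, HEK293 cells: 2,000 cells/well; attach 4-5 hr 37C; add 23 nL cpd or DMSO; incubate o/n 37C 5% CO2; read Ex540/Em590; Rose Bengal sodium reference.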

[9] = qHTS assay to test for compound auto fluorescence at 535 nm (green) in HEK293 cells (AID 720680)
[10] = qHTS assay to test for compound auto fluorescence at 460 nm (blue) in HEK293 cell free culture (AID 720681)
Procedure, shortened: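 Compounds were added to cell-free DMEM with 10% FBS and fluorescence read directly. The blue channel used 405 nm excitation and 460 nm emission, with triamterene as the reference fluorophore.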

[11] = qHTS assay to test for compound auto fluorescence at 590 nm (red) in HEK293 cell free culture (AID 720683)
Procedure, shortened: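 Cell-free wells of DMEM with 10% FBS received compound, and intrinsic fluorescence was read at excitation/emission 540/590 nm. Values expressed as equivalence to Rose Bengal sodium.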

[12] = qHTS assay to test for compound auto fluorescence at 590 nm (red) in HepG2 cell free culture (AID 720684)
Procedure, shortened: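 Compound was pinned into wells holding MEM with 10% FBS and no cells, and red fluorescence was read at Ex/Em 540/590 nm. Signal is expressed as auto fluorescence equivalency relative to Rose Bengal sodium.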

[13] = qHTS assay to test for compound auto fluorescence at 460 nm (blue) in HepG2 cell free culture (AID 720685)
Procedure, shortened: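 Compound (23 nL) or DMSO pinned into cell-free MEM with 10% FBS; blue fluorescence read at 405/460 nm excitation/emission, expressed as auto-fluorescence equivalency to triamterene.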

[14] = qHTS assay to test for compound auto fluorescence at 460 nm (blue) in HepG2 cells (AID 720687)
Procedure, shortened: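 HepG2 cells in MEM with 10% FBS, attached overnight at 37 C, were exposed to compound or DMSO for 1 hr at 37 C, 5% CO2. Blue fluorescence was read at 405/460 nm, with triamterene as reference fluorophore.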

[15] = target: Glucocorticoid receptor (Homo sapiens) (UniProt P04150); assay: qHTS assay to identify small molecule agonists of the glucocorticoid receptor (GR) signaling pathway (AID 720691; active means well fitted activation curve with a large enough effect in the signal ratio in the repeat runs, not every such curve was filed as active; the % refers to the signal ratio); conditions: GR-bla HeLa, beta-lactamase reporter ratio, 18 h; activation: at 62.4 µM (top of the series) unless noted
Procedure, shortened: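 Agonist mode in a HeLa line carrying a GRE-controlled beta-lactamase reporter. Compounds act for 18 h at 37 C before a 2 h room-temperature FRET substrate step and fluorescence reading.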

[16] = qHTS assay for small molecules that induce genotoxicity in human embryonic kidney cells expressing luciferase-tagged ATAD5 - cell viability (AID 651634; calls by dose curve; further: nearly all actives have a fitted effect of over 25% in size; further: potency means the concentration at half of the fitted maximal effect)
Procedure, shortened: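 Cytotoxicity counterscreen in HEK293T cells bearing an ATAD5-luciferase reporter: live-cell protease activity measured by CellTiter-Fluor fluorescence after 15.5 hr compound exposure.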

[17] = qHTS assay to test for compound auto fluorescence at 535 nm (green) in HEK293 cell free culture (AID 720682)
Procedure, shortened: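 No cells present: wells hold DMEM supplemented with 10% FBS, into which compound or vehicle is pinned. Green emission is then recorded (485 nm excitation, 535 nm emission) and scaled to fluorescein.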

[18] = qHTS assay to test for compound auto fluorescence at 535 nm (green) in HepG2 cell free culture (AID 720686)
[19] = target: Glucocorticoid receptor (Homo sapiens) (UniProt P04150); assay: qHTS assay to identify small molecule antagonists of the glucocorticoid receptor (GR) signaling pathway (AID 720692; active means well fitted inhibition curve with a large enough effect in the signal ratio in the repeat runs, not every such curve was filed as active; the % refers to the signal ratio)
Procedure, shortened: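 Cells plated, rested 4 h at 37 C/5% CO2; compounds in DMSO pin-transferred; dexamethasone added to 5 nM final; 18 h at 37 C; B/G FRET substrate added, 2 h room temperature; fluorescence measured.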

Glucocorticoid receptor (Homo sapiens), sequence (P04150 whole entry, looked up): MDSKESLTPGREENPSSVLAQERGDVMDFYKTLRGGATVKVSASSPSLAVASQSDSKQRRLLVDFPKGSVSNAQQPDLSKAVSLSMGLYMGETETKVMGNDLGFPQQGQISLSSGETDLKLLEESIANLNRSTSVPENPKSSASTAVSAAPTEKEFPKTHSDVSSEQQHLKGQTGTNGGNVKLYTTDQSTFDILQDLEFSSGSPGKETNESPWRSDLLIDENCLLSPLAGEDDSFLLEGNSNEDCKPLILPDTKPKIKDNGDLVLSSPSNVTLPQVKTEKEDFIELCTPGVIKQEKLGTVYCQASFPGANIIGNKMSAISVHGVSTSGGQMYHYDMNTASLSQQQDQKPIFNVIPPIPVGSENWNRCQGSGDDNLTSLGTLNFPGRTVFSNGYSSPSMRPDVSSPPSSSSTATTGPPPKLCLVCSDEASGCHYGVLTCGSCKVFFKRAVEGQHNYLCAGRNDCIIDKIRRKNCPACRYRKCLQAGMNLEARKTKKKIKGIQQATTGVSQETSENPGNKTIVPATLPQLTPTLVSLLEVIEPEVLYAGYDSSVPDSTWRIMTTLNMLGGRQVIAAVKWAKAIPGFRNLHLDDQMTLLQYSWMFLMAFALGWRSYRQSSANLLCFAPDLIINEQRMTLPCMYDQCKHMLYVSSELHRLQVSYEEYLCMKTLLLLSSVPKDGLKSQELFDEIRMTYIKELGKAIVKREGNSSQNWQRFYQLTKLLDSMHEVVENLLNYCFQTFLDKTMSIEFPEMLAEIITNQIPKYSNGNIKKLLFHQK

Structure (SMILES) | Potency [1] | Potency [2] | Potency [3] | Potency [4] | Potency [5] | Potency [6] | outcome [7] | Potency [8] | outcome [9] | outcome [10] | Potency [11] | Potency [12] | outcome [13] | outcome [14] | Potency [15] | Potency [16] | outcome [17] | Potency [18] | Potency [19]
C=C1C(=C/C=C2\CCC[C@]3(C)[C@@H]([C@H](C)/C=C/[C@@H](O)C4CC4)CC[C@@H]23)C[C@@H](O)C[C@@H]1O | inactive | 26.6 µM (active) | inactive | 22.1 µM (active) | inactive | inactive | inactive | inactive | inactive | inactive | inactive | inactive | inactive | inactive | inactive | – | – | – | –
O=C(Cl)c1cc(C(=O)Cl)cc(C(=O)Cl)c1 | inactive | inactive | inactive | – | inactive | – | inactive | inactive | inactive | inactive | inactive | inactive | inactive | inactive | – | inactive | inactive | inactive | –
CCCCCCCCCCCc1ccccc1 | inactive | inactive | inactive | – | – | inactive | inactive | inactive | inactive | inactive | inactive | inactive | inactive | inactive | inactive | – | inactive | inactive | –
CCC(Cl)CCC(Cl)C(Cl)CC(Cl)C(Cl)C(Cl)CCl (configuration not stated) | inactive | inactive | inactive | – | inactive | inactive | inactive | inactive | inactive | inactive | inactive | inactive | inactive | – | inactive | – | inactive | inactive | inactive
CN1CCC(N(Cc2cccs2)c2ccccc2)CC1 | inactive | inactive | inactive | – | inactive | inactive | inactive | inactive | inactive | inactive | inactive | – | inactive | inactive | inactive | inactive | inactive | inactive | –
CCOc1ccc(N=Nc2ccc(/C=C/c3ccc(N=Nc4ccc(OCC)cc4)cc3S(=O)(=O)O)c(S(=O)(=O)O)c2)cc1 | inactive | inactive | inactive | – | inactive | inactive | inactive | inactive | inactive | – | inactive | inactive | inactive | inactive | inactive | 42.6 µM (active) | inactive | inactive | inactive
OCCN1CCN(CCCN2c3ccccc3C=Cc3ccccc32)CC1 | inactive | inactive | inactive | – | – | inactive | – | inactive | inactive | inactive | inactive | inactive | inactive | inactive | inactive | – | inactive | – | –
COc1ccc(C(=O)Nc2nc3ccccc3c(NCc3ccccc3)c2C#N)cc1 | inactive | inactive | – | 5.45 µM (active) | – | inactive | inactive | inactive | inactive | inactive | – | inactive | inactive | inactive | – | inactive | – | inactive | –
CN(C)CCN(Cc1ccccc1)c1ccccn1 | inactive | inactive | inactive | – | inactive | inactive | inactive | inactive | inactive | inactive | inactive | inactive | inactive | inactive | inactive | inactive | inactive | inactive | inactive
O=C(O)C(S)C(S)C(=O)O (configuration not stated) | inactive | inactive | inactive | inactive | inactive | inactive | inactive | inactive | inactive | inactive | inactive | – | – | inactive | – | – | inactive | inactive | –

Reference: PubChem BioAssay (Tox21)
